Experimental data: PubChem BioAssay (EPA / NIEHS)
Some compounds were tested as several samples or in several runs, with calls that do not always agree. The source made the active and inactive calls. Rule for the calls: active = hit-call score of the fitted dose curve at least 0.9, where 1 is the maximum; inactive = score below 0.9.

Read-out: Matrix Metallopeptidase 9 (MMP9), MMP9 (gene 4318)
Test: BSK_BE3C_MMP9: BioMAP Diversity Plus: BE3C Assay for Matrix Metallopeptidase 9 (MMP9) Biomarker Activity (AID 2284283)
Details: primary human bronchial epithelial cells
Protocol: BSK_BE3C is a cell-based, multiplexed-readout assay that uses bronchial epithelial cell, a human lung primary cell, with measurements taken at 24 hours after chemical dosing in a 96-well plate.BSK_BE3C_MMP9 is an assay component measured in the BSK_BE3C assay. It measures MMP-9 antibody related to regulation of gene expression using ELISA technology.Data from the assay component BSK_BE3C_MMP9 was analyzed at the endpoint, BSK_BE3C_MMP9, in the positive analysis fitting direction relative to DMSO as the negative control and baseline of activity. Using a type of binding reporter, gain or loss-of-signal activity can be used to understand protein changes. To generalize the intended target to other relatable targets, this assay endpoint is annotated to the 'protease' intended target family, where the subfamily is 'matrix metalloproteinase'.
The levels of cell surface (or secreted, indicated by the prefix "s") biomarker endpoints were measured by ELISA. Overt cytotoxicity to cells in confluent adherent cultures (all systems other than the BT system) was assessed by measuring total protein levels using sulforhodamine B (SRB) staining in parallel cultures at the time of biomarker measurements, indicated as SRB endpoints. For proliferation assays for adherent cell types, individual cell types are cultured at sub-confluence and relative cell numbers quantified by SRB staining at time points optimized for each system (48 h: 3C and CASM3C systems; 72 h: BT and HDF3CGF systems; 96 h: SAg system). SRB was performed by staining cells with 0.1% SRB after fixation with 10% TCA and reading wells at 560 nm.Viability and proliferation of PBMC (T cells) was quantified by Alamar Blue reduction for the SAg and BT systems. For PBMC viability (referred to as PBMC Cytotoxicity within the assay endpoint names), cells were plated (75,000/well in a 96-well plate) and then chemical samples added for 1 h before addition of activators, SEB and TSST-1 (20 ng/mL final concentration each). Cells were incubated for 90 h. Then, Alamar Blue (20 uL/well) (Invitrogen, Cat DAL1100) was added for 6 h, and the plates were read with a fluorescence microplate reader at 546/580 nm (excitation/emission). For PBMC proliferation, cells were plated and activated as above but incubated for only 16 h prior to addition of Alamar Blue. Plates were read after 6 h.

Which outcome does the source give for `OCC(F)(F)OC(F)(F)C(F)(F)OC(F)(F)CO` here?
The outcome was “inactive”.

With `O=C(O)C=CC(F)(C(F)(F)F)C(F)(F)F` as the compound, how does the outcome read?
Its outcome is “inactive”.

Which outcome does the source give for `O=C(O)C(F)(F)OC(F)(F)C(F)(F)OC(F)(F)C(=O)O` here?
The outcome was “inactive”.

For `O=C(O)C(F)(F)OC(F)(F)C(F)(F)OC(F)(F)F`, which outcome is on record?
The outcome was “inactive”.

How did the outcome turn out when `COP(=O)(CCC(=O)NCO)OC` was run?
The outcome was “inactive”.

`OCC(F)(F)OC(F)(F)C(F)(F)OC(F)(F)C(F)(F)OC(F)(F)CO` was tested. Which outcome did it give?
Its outcome is “inactive”.

`O=S(=O)(F)C(F)(F)C(F)(F)C(F)(F)C(F)(F)C(F)(F)C(F)(F)C(F)(F)C(F)(F)F` was tested. Which outcome did it give?
The outcome was “inactive”.

How did the outcome turn out when `O=C(O)C(F)(F)C(F)(F)C(=O)O` was run?
The outcome was “inactive”.

`O=C(O)C(F)(OC(F)(F)C(F)(F)C(F)(F)F)C(F)(F)F` (stereo unspecified) was tested. Which outcome did it give?
The outcome was “inactive”.

What about the AC50 of the same compound?
The AC50 was 1450 nM (active).

With `COC(=O)C(F)(F)C(F)(F)OC(F)(C(F)(F)F)C(F)(F)OC(F)=C(F)F` (stereo unspecified) as the compound, how does the outcome read?
The outcome was “inactive”.

How did the outcome turn out when `FC(F)(F)C(F)(C(F)(F)F)C(F)(F)C(F)(F)CC1CO1` (stereo unspecified) was run?
Its outcome is “inactive”.

Which outcome does the source give for `OCC(F)(F)OC(F)(F)C(F)(F)OC(F)(F)C(F)(F)OC(F)(F)F` here?
The outcome was “inactive”.

Which outcome does the source give for `C=CC(=O)OCC(F)(F)C(F)F` here?
Its outcome is “inactive”.

Which outcome does the source give for `NC(=O)C(F)(F)C(F)(F)F` here?
Its outcome is “inactive”.

With `CC(O)C(F)(F)C(F)(F)F` (stereo unspecified) as the compound, how does the outcome read?
The outcome was “inactive”.
